Pf growth 96h: Primary qHTS for delayed death inhibitors of the malarial parasite plastid, 96 hour incubation. Potency, µM (series often up to 28.7 µM), inactives show at the highest dose activity change, negative = inhibition, hits mostly inhibitors. AID 504834, 2011. P. falciparum luciferase reporter growth, 96 h. 6.9% of 320,000 active; also: potency is read from the fitted curve at half-maximal effect; % is scaled to controls: 0 for no effect and ±100 for the full control effect
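Compounds incubated with erythrocytes infected by luciferase-expressing P. falciparum (2% hematocrit, 0.05% parasitemia final) for 96 hours, 37 C in 5% CO2. Growth inhibition scored as decreased luciferase luminescence.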
Pf growth 48h: Primary qHTS for delayed death inhibitors of the malarial parasite plastid, 48 hour incubation | P. falciparum luciferase growth in erythrocytes, 48 h | Potency, µM (series often up to 28.7 µM), without a hit: at the top dose activity change, negative = inhibition, hits mostly inhibitors | 5.9% of 310,000 active | AID 504832, 2011; also: potency is read from the fitted curve at half-maximal effect; % is scaled to controls: 0 for no effect and ±100 for the full control effect
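Luminescence readout; reporter = integrated firefly luciferase in P. falciparum. RBC culture at 2% hematocrit, 0.1% parasitemia final, 37 C/5% CO2; decreased signal taken as growth inhibition.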
Cycloheximide cs: Cycloheximide Counterscreen for Small Molecule Inhibitors of Shiga Toxin | cell reporter, cycloheximide protein synthesis inhibition counterscreen | max response, % | 12% of 300,000 active | AID 2314, 2010; in the data active = max response mostly above about 13%, no sharp cut-off; inactive = mostly below about 14%; also: read at 38.3 µM for the half of the compounds with a filed dose; 0% is about no effect
Shiga inhibitor: A qHTS for Small Molecule Inhibitors of Shiga Toxin; Vero cells, Shiga toxin protein synthesis inhibition reporter; inhibition, % at 38.7 µM; 9.2% of 290,000 active; AID 2315, 2010; in the data active = inhibition mostly above about 28%, no sharp cut-off; inactive = mostly below about 43%; also: 0% is about no effect
* marks the source's active call; other numbers are inactive results; ? = inconclusive; / = not tested or not shown; ! = a repeat was not active; [ ] = remark or other dose. This is a sample that favours compounds with a hit; in the whole collection about 21% have one here. Unless noted, calls follow the shape of the dose curve; as a rule, active = well fitted inhibition curve with a large enough effect; inconclusive = small, poorly fitted or top-dose-only effect, or another doubt; inactive = no such curve, though single readings can be large or run the other way.

SMILES | Pf growth 96h | Pf growth 48h | Cycloheximide cs | Shiga inhibitor
N/C(=N\OC(=O)c1ccco1)c1ccccn1 | ? | 107.6% | 44.0* | 94.6*
c1ccc2[nH]c(CSc3ncnc4c3oc3ccccc34)nc2c1 | 43.3% | -6.0% | 15.9* | 61.9*
O=C(Nc1ccc(Br)cc1)N1CCc2ccccc2C1 | -26.6% | 62.2% | 52.6* | 125.5*
Cc1cnc(NC(=O)CCc2ccccc2)s1 | 6.1% | ? | 24.6* | /
CCO/N=C/c1ccc(OC)c(Oc2nc(OC)cc(OC)n2)c1 | 18.1% | -13.3% | 8.7 | -1.2
CC(C)Cn1c(N)c(C(=O)CSc2ccc3c(c2)OCCO3)c(=O)n(C)c1=O | 62.7% | 3.7% | 1.1 | -9.6
O=C(CCNC(=O)c1ccccc1Cl)Nc1nc2ccccc2s1 | 106.4% | 139.1% | 36.9* | 143.3*
COc1ccc(C(=O)NC2CCN(C(=O)Nc3ccccc3Cl)CC2)cc1 | 13.2% | ? | 8.5 | 20.0
Cc1cccnc1NC(=O)Nc1ccccc1 | 86.4% | 90.4% | 26.7* | 49.0*
Cc1ccc(C(=O)Cn2c(C(=O)OCCO)cc3ccccc32)cc1 | ? | 11.0% | -0.3 | -4.9
Cc1cccn2c(=O)c(/C=C(\C#N)C(=O)NCc3ccco3)c(N3CCCCCC3)nc12 | ? | ? | 22.8 | 31.9
COc1ccc(C2C=C3CN(C(=O)OC(C)(C)C)S(=O)(=O)C3CC2OC(=O)c2cccc(C)c2)cc1 (configuration not stated) | / | / | 5.0 | 16.1
Cc1cc(=O)oc2cc(OCC3CC(c4ccc(Cl)cc4)=NO3)ccc12 (configuration not stated) | / | 8.8% | 8.3 | 14.3
CCN1CCN(C(c2cccs2)C(C)NC(=S)Nc2cccc(C)c2C)CC1 (configuration not stated) | ? | 47.2% | 2.2 | -3.6
Cc1ccc(C(=O)Nc2nccc(-c3cccs3)n2)cc1 | -3.1% | 5.4% | 28.0* | 19.3
COc1ccc(N(CC(=O)N2CCN(c3ccccc3F)CC2)S(=O)(=O)c2c(C)noc2C)cc1 | 5.86µM* | -14.4% | -1.2 | -4.6
CC(C)C[C@H](NC(=O)c1[nH]cnc1C(=O)Nc1ccccc1)C(=O)OC(C)(C)C | ? | 13.1µM* | -1.0 | -1.2
CC(Oc1ccc(Cl)cc1)c1ccc(C#N)c(=O)[nH]1 (configuration not stated) | 27.9% | -10.1% | 9.5 | -11.7
CC(C)(C)n1nnnc1C(c1ccc(Cl)cc1)N1CCCc2ccccc21 (configuration not stated) | 32.6% | 2.33µM* | -1.3 | -8.6
COc1ccc(CCNC(=O)c2nnc(Cc3ccc(Cl)cc3)o2)cc1OC | -112.0% | / | -2.9 | 12.8
CC(C)(C)OC(=O)NCc1ccc(CNC(=O)c2[nH]cnc2C(=O)N[C@@H](Cc2ccccc2)C(=O)OC(C)(C)C)cc1 | ? | 10.4µM* | -1.1 | -5.9
CCOC(=O)CN1C(=O)C(C)(C)Oc2ccc(C(=O)Nc3ccccc3)cc21 | ? | ? | 13.5* | 36.2
O=C(COc1ccc2c(-c3ccccc3)cc(=O)oc2c1)NCC(O)c1ccccc1 (configuration not stated) | 14.5% | 42.4% | -1.1 | 1.5
CC(C)C(NC(=O)c1ccccc1F)C(=O)OCC(=O)c1ccc(F)cc1 (configuration not stated) | 50.8% | 61.3% | 61.5* | 93.7*
CC(C)C[C@H](NC(=O)c1nc[nH]c1C(=O)N[C@@H](CC(C)C)C(=O)OC(C)(C)C)C(=O)OCc1ccccc1 | ? | ? | -1.3 | -3.9
SMILES | Pf growth 96h | Pf growth 48h | Cycloheximide cs | Shiga inhibitor
CCC(CC)c1nnc(NC(=O)CCNC(=O)c2ccccc2Cl)s1 | -10.4% | -25.0% | -0.7 | -2.7
C[C@@H]1NC(=O)c2cc([N+](=O)[O-])cc(I)c2OCC[C@@H](C(=O)NC(CC(=O)O)C(N)=O)NC(=O)[C@H](CC(N)=O)NC1=O (some centres not stated) | 15.9% | 21.1% | -0.1 | -8.0
Fc1ccccc1CNCCC(Cc1ccccc1)c1ccc2c(c1)OCO2 (configuration not stated) | -13.8% | ? | -6.2 | -7.1
Cc1cc(NC(=O)CN2C(=O)NC(C)(c3ccc(Cl)cc3)C2=O)no1 (configuration not stated) | 0.8% | 13.6% | -1.7 | -3.6
COC(=O)c1cccc(NC(=O)Nc2ccc(Cl)cc2Cl)c1 | ? | 0.0% | 11.6 | 33.3
CN(C1CCCCC1)S(=O)(=O)c1cccc(C#N)c1 | 58.4% | 12.6% | -3.9 | -4.4
CN(C)CCn1nnnc1SCC1=C(C(=O)O)N2C(=O)[C@@H](NC(=O)Cc3csc(N)n3)[C@@H]2SC1 | 6.42µM* | ? | / | /
Cc1ccc(SCCN2CCN(CC(C)C)CCC2=O)cc1 | 44.7% | 7.2% | 31.2*! | 84.5*
CCCNC(=O)c1ccc(COc2ccc(C(C)(C)C)cc2)o1 | -2.2% | ? | 39.8* | 94.1*
COC(=O)C1CCN(C(=O)c2oc3c(Cl)cc(C)cc3c2C)CC1 | 7.6% | 101.0% | 47.3* | 76.5*
CC1CCC(NC(=O)c2ccc(/C=C3\Oc4ccccc4N(C)C3=O)cc2)CC1 (configuration not stated) | 16.1% | 16.0% | 25.0* | 41.9
OCCOc1ccc(C2=NCCO2)cc1 | 7.2% | 13.6% | 15.1* | 58.4
Cc1csc(NC(=O)c2cc([N+](=O)[O-])cc([N+](=O)[O-])c2)n1 | ? | -27.8% | 1.1 | 10.7
O=C(CSc1nnc(NC(=O)C2CC2)s1)Nc1ccccc1Cl | 14.6% | 14.9% | -2.7 | -1.8
CC1(C)CCN2CCC(C)(C)c3c(O)ccc1c32 | -47.3% | ? | 0.1 | -3.8
COc1cccc(N2C(C(C)=O)=NN(c3ccccc3)C2c2ccc(N3CCOCC3)cc2)c1 (configuration not stated) | ? | 13.1µM* | 64.2* | 69.2*
Cc1ccc(-c2cc(C(=O)NC3CCCC3)no2)cc1 | 33.6% | 108.5% | 37.2* | 92.2*
Brc1ccccc1Cn1c(-c2cscn2)nc2ccccc21 | 10.4µM* | / | -5.1 | -10.3
O=C(N1CCCCC1)N1CCN(S(=O)(=O)c2ccccc2)CC1 | 11.8% | 3.0% | -3.1 | -4.4
Cc1cc(Cl)ccc1NC(=S)NCCN1CCOCC1 | 5.22µM* | -2.2% | 4.0 | -3.5
O=C(CN1CCCC1)Nc1sc2c(c1C(=O)Nc1ccc(Br)cc1)CCC2 | ? | 11.7µM* | -3.1 | 0.6
CCC(=NCCN1CCOCC1)c1c(O)n(-c2ccccc2C)c(=O)[nH]c1=O | -2.4%[5.75 µM] | 9.4% | -2.4 | -4.2
CCOc1ccc(NC(=O)c2csc3c2CCCC3)cc1 | 348.8% | 281.8% | 35.9* | 32.2
COc1ccccc1C1NC(=O)c2ccccc2O1 (configuration not stated) | ? | 10.4% | -1.8 | -3.6
N#C/C(=C\c1ccc(O)c([N+](=O)[O-])c1)c1nc2ccccc2s1 | ? | -15.5% | 24.9 | 62.1
CC1CC(=O)N(CC(=O)NCc2ccc(F)cc2)c2ccccc2S1(=O)=O (configuration not stated) | 17.6% | 5.5% | -2.7 | -1.3
CCc1cccc(NC(=O)CCCn2nc(C)c3c(C)n(-c4ccccc4)nc3c2=O)c1 | ? | 1.2% | -3.1 | -3.3

Bioassay records as filed in PubChem BioAssay.
